From the supplement of paper PMC6897291

System: U-2932
Assay: growth inhibition by drug alone (1 - RLU/untreated control) (fraction); higher = stronger inhibition
Settings: 177Lu-lilotomab satetraxetan 0 ug/ml
Experimental: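 U-2932 ABC-DLBCL cells were pretreated or not for 18 h with 1 ug/ml 177Lu-lilotomab satetraxetan (600 MBq/mg), washed and seeded (3000 cells/well) on 384-well plates pre-printed with the Selleck Cambridge Cancer Compound library. Viability was read by RealTime-Glo luminescence on days 3-6 after seeding. Effect = 1 - RLU/mean RLU of the 48 untreated no-drug control wells per plate; Bliss score = (M-E)/(1-Fa), with E the expected Bliss-additive effect.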

Structure (SMILES)	growth inhibition by drug alone (10 nM, time (day): 3)	growth inhibition by drug alone (10 nM, time (day): 4)	growth inhibition by drug alone (10 nM, time (day): 5)	growth inhibition by drug alone (10 nM, time (day): 6)	growth inhibition by drug alone (1000 nM, time (day): 3)	growth inhibition by drug alone (1000 nM, time (day): 4)	growth inhibition by drug alone (1000 nM, time (day): 5)	growth inhibition by drug alone (1000 nM, time (day): 6)
O=C1[C@H](CC[C@H](O)c2ccc(F)cc2)[C@@H](c2ccc(O)cc2)N1c1ccc(F)cc1 [Ezetimibe (Zetia)]	0.207	0.167	0.0126	-0.0222	0.1	0.113	0.0388	-0.0102
Cn1cc(-c2ccc3nnc(C(F)(F)c4ccc5ncccc5c4)n3n2)cn1	-0.0908	-0.108	-0.0614	-0.0112	-0.151	-0.112	-0.0976	0.0327
COc1ccc2c(c1)CCC1C2CCC2(C)C(NCCCCCCN3C(=O)C=CC3=O)CCC12 (stereo not given)	0.079	0.0406	0.0171	-0.0318	-0.0546	0.0273	-0.0312	-0.361
C#Cc1cccc(Nc2ncnc3cc(OC)c(OCCCCCCC(=O)NO)cc23)c1	-0.0221	-0.0137	-0.0216	0.0129	0.966	0.973	0.975	0.978
CN[C@@H](C)C(=O)N[C@H]1CN(C(=O)CC(C)C)CC[C@H]2CC[C@@H](C(=O)NC(c3ccccc3)c3ccccc3)N2C1=O	0.0554	0.0151	-0.0459	-0.197	-0.059	-0.0374	-0.0798	-0.0575
